This note sets out measurements from PubChem BioAssay (NCI).

Molecules are shown by their SMILES. The panel holds about 79,000 compounds, 15% with a hit somewhere; the sample as a whole holds those more often. A number with no mark means an inactive call. Calls of active or inactive are those of the source. Cut-off read from the data, not from the text of the source: active = growth inhibition above about 70%; inactive = the rest.

The nature of assay [1]: NCI Yeast Anticancer Drug Screen. Data for the rad50 strain (AID 155).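 Note: 0% = growth of vehicle-only cultures of the same strain.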 The following applies: S. cerevisiae rad50 strain growth inhibition; at 50.0 µM; hits give high values. The essentials: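 Vehicle-treated cultures provide the reference for the growth inhibition reported for compound-exposed, repair-deficient yeast.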
Assay [2] in a line: NCI Yeast Anticancer Drug Screen. Data for the mec2-1 strain (AID 157). To be noted: S. cerevisiae mec2-1 strain, at 50.0 µM, hits give high values. The essentials:
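Mutant yeast (mec2-1) grown with compound; growth inhibition relative to vehicle control reported.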

Assay [3] is described as follows: NCI Yeast Anticancer Drug Screen. Data for the sgs1 mgt1 strain (AID 161).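 Note: 0% = growth of cultures given vehicle only.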 The following applies: S. cerevisiae sgs1 mgt1 strain, at 50.0 µM, hits give high values. The essentials:
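This yeast growth screen uses a strain with defined DNA-repair lesions; compound-treated growth is compared with vehicle-treated growth.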

Assay [4] can be described thus: NCI Yeast Anticancer Drug Screen. Data for the cln2 rad14 strain (AID 165).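 Note: 0% = growth equal to vehicle treated cultures.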 To be noted: S. cerevisiae cln2 rad14 strain, at 50.0 µM, hits give high values. The procedure, abridged:
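Readout is yeast growth inhibition versus vehicle-treated controls, using a strain with cln2 and rad14 alterations exposed to compound.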

Assay [5] can be described thus: NCI Yeast Anticancer Drug Screen. Data for the bub3 strain (AID 167). The following applies: S. cerevisiae bub3 mutant strain, at 50.0 µM, hits give high values. The procedure, abridged: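 Mutant yeast screening strain plus compound; vehicle-treated cultures serve as the 0% inhibition reference.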
Assay [6] is described as follows: NCI Yeast Anticancer Drug Screen. Data for the mlh1 rad18 strain (AID 175). The following applies: S. cerevisiae mlh1 rad18 strain growth inhibition; at 50.0 µM; hits give high values. The essentials:
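Genetically defined yeast (DNA repair-deficient) exposed to compounds; growth inhibition determined relative to vehicle.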

For the compound `COc1ccc(CC2c3cc(OC)c(OC)cc3CCN2C(=O)c2ccccc2)cc1OC` (stereo unspecified), the growth inhibition is 10% in assay [1]; -18.9% in assay [2]; 9.5% in assay [3]; 16.3% in assay [4]; 10.7% in assay [5]; 1.45% in assay [6].
On to `O=c1[nH]nc(S(=O)(=O)N2CCCC2)c(=O)[nH]1`, for which the growth inhibition in assay [1] was -10.9%; in assay [2], -9%; in assay [3] it was -10.7%; in assay [4], -2.85%; in assay [5], -4.15%; in assay [6], -13.2%.
Turning to `COC1OC(COC(=O)c2ccccc2)C(OC(=O)c2ccccc2)C(OC(=O)c2ccccc2)C1OC(=O)c1ccccc1` (stereo unspecified), the growth inhibition in assay [1] was -1.3%; in assay [2], -30.8%; in assay [3], -13.6%; in assay [4], -9.4%; in assay [5], -29.8%; in assay [6] it was -14.8%.
Consider `COc1cc2c3c(c1OC)-c1[nH]c4ccccc4c1C1CCCN(CC2)C31` (stereo unspecified), for which the growth inhibition in assay [1] is -54.9%; in assay [2], -19.9%; in assay [3], -20.4%; in assay [4], -29.9%; in assay [5] it was -16.4%; in assay [6] it was -11.7%.
As to `CSc1nn(C)c2cc(C)c3ccccc3[n+]12`, the growth inhibition in assay [1] was 20.4%; in assay [2], -7.8%; in assay [3], -10.2%; in assay [4] it was 7.25%; in assay [5] it was 4.6%; in assay [6] it was -16.4%.
For `CC1(C)OB(O)OC1(C)C`, the growth inhibition in assay [1] was -10.4%; in assay [2], 12.7%; in assay [3] it was -35.2%; in assay [4], 14.6%; in assay [5] it was -0.9%; in assay [6], -9.7%.
Consider `O=C(c1ccccc1)[C@H]1Nc2ccc(Cl)cc2[C@H]2CCC[C@@H]12`, for which the growth inhibition in assay [1] was -2.4%; in assay [2], -30.2%; in assay [3], 0.1%; in assay [4], 10.2%; in assay [5] it was -14.6%; in assay [6], -17.1%.
For `CCc1nnc(-c2nsc3ccccc23)s1`, the growth inhibition is 38.5% in assay [1]; -22.9% in assay [2]; 6.4% in assay [3]; -12.8% in assay [4]; 15.8% in assay [5]; 23.3% in assay [6].
Regarding `CC(C)NC(=O)OCc1c(COC(=O)NC(C)C)n(C)c2c1ccc1ccccc12`, the growth inhibition is 89.8% (active) in assay [1]; 84.8% (active) in assay [2]; 83.8% (active) in assay [3]; 84.5% (active) in assay [4]; 87.5% (active) in assay [5]; 85.5% (active) in assay [6].
With `COc1ccccc1C(=O)Nc1c(C)cccc1Cl`, the growth inhibition is -0.45% in assay [1]; -25.9% in assay [2]; -0.8% in assay [3]; 0.4% in assay [4]; -10% in assay [5]; 7% in assay [6].
Consider `Nc1scc[n+]1CCC(=O)[O-]`, for which the growth inhibition in assay [1] is -10.1%; in assay [2], 0.75%; in assay [3] it was 3.4%; in assay [4], -13.2%; in assay [5], -2.75%; in assay [6] it was -15.8%.
Regarding `Cc1ccc(S(=O)(=O)OC(c2ccc(Cl)cc2Cl)C2OC(=O)c3ccccc32)cc1` (stereo unspecified), the growth inhibition in assay [1] is 23.3%; in assay [2], -12.4%; in assay [3], 16.9%; in assay [4], 24.7%; in assay [5], 15%; in assay [6] it was 21.4%.
`Nc1ncnc2c1ncn2C1OC(COP(=O)(O)OP(=O)(O)OCC2OC([n+]3cccc(C=O)c3)C(O)C2O)C(O)C1O` (stereo unspecified): the growth inhibition in assay [1] is 10.6%; in assay [2], 4.4%; in assay [3] it was 6.85%; in assay [4], -4.1%; in assay [5], 0.6%; in assay [6], 12.3%.
As to `CN(CCO)c1nc(N)cc(=O)[nH]1`, the growth inhibition is -17.7% in assay [1]; 12.5% in assay [2]; -10.9% in assay [3]; 4.5% in assay [4]; -10.9% in assay [5]; -8.45% in assay [6].
As for `Clc1cc(Cl)c(Cl)c(Cl)c1Cl`, the growth inhibition was -4.1% in assay [1]; -9.95% in assay [2]; -0.15% in assay [3]; 12.8% in assay [4]; -2.7% in assay [5]; 13.9% in assay [6].
For the compound `CC(=O)C(Cc1ccccc1)(Cc1ccccc1)C(C)=O`, the growth inhibition is 3.3% in assay [1]; -0.95% in assay [2]; -8.3% in assay [3]; 7.45% in assay [4]; 1.35% in assay [5]; 2% in assay [6].
On to `CC(=O)Nc1cc(F)c(NC(C)=O)c(F)c1`, for which the growth inhibition in assay [1] is -2.05%; in assay [2], -1.95%; in assay [3] it was -18.9%; in assay [4], -15.2%; in assay [5], -9.05%; in assay [6] it was -10.3%.
Regarding `CCCCNC(=O)c1ccc([N+](=O)[O-])cc1`, the growth inhibition is 29.3% in assay [1]; 12% in assay [2]; 13.4% in assay [3]; 17.6% in assay [4]; -16.8% in assay [5]; -9.05% in assay [6].
On to `Cc1nc2sc(CCl)nn2c(=O)c1Cl`, for which the growth inhibition in assay [1] is 16.1%; in assay [2], 34%; in assay [3] it was 14.6%; in assay [4] it was 17.9%; in assay [5], 21.2%; in assay [6], 10.8%.
Consider `Cc1ccc(O)c(C(=O)CCCC(=O)c2cc(C)ccc2O)c1`, for which the growth inhibition is -4.6% in assay [1]; 7.9% in assay [2]; 7.7% in assay [3]; 12.5% in assay [4]; -8.3% in assay [5]; 4.35% in assay [6].
`Cc1ccc(S(=O)(=O)c2ccc(C)cc2[N+](=O)[O-])c([N+](=O)[O-])c1`: the growth inhibition is -58.1% in assay [1]; -52.1% in assay [2]; -25.4% in assay [3]; -6.2% in assay [4]; -19.9% in assay [5]; -44.6% in assay [6].
